Source: PubChem
HBB splice mod – hemoglobin beta splicing modulation; HBB splicing reporter cell assay, activation; EGFP reporter with mutant IVS2-654 intron; response scale: normalised to 500 nM splice-correcting PNA; Potency, µM (highest dose often 46.1 µM), usual class: activators; hit rate 0.06% among 65,000; AID 925
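HeLa cells stably expressing EGFP interrupted by mutant beta-globin intron 2 (IVS2-654), 500/well in 2% FCS. Treated with compound for 2 days at 37C. Splicing correction scored as total well GFP intensity (488 nm excitation, 500-520 nm emission); 500 nM antisense PNA served as control.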
p53ts 39C tox – p53ts cell cytotoxicity, nonpermissive temperature. H1299-p53A138V viability at 39C, ATP luminescence, 24 h. Potency, µM (top dose mostly 46.1 µM), most hits filed as cytotoxic. hit rate 1.5% among 130,000; also: nearly all actives have a fitted effect of over 55% in size
Epigenetic mod – epigenetic modulators derepressing GFP locus in mouse cells. Potency, µM (highest dose often 46.1 µM). mouse C127i GFP locus derepression, cytometry, 30 h. AID 597. hit rate 0.09% among 68,000
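Murine C127i mammary cells carrying a silenced, stably integrated CMV-driven GFP reporter were treated with compound for 30 hours at 37 C. After PBS washes, GFP-positive cells were counted by laser-scanning microplate cytometry.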
p53ts 32C tox – cytotoxicity in p53ts cells at permissive temperature. H1299-p53A138V at 32C, ATP luminescence viability, 24 h. Potency, µM (highest dose often 46.1 µM), usual class: cytotoxic. hit rate 0.93% among 130,000; also: nearly all actives have a fitted effect of over 55% in size
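Viability by ATPlite luminescence after 24 h compound treatment (up to 46 uM) at the permissive 32C. Cells are H1299 carrying p53 A138V. Scale runs from DMSO basal to 100 uM tamoxifen as full kill; AC50 from Hill fits.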
UbGFP stabilizer – inhibits proteasome, raising ubiquitin-GFP reporter fluorescence; Ubiquitin-GFP reporter cells, proteasome inhibition, GFP fluorescence; response scale: untreated = 0%, 10 µM MG-132 = 100%; Potency, µM (titrated, usually from 45.9 µM), most hits filed as activators; 67,000 tested, under 10 active; AID 526; active = well fitted activation curve with a large enough effect, not every such curve was filed as active; inconclusive = small, poorly fitted or top-dose-only effect, or another doubt; inactive = no such curve, though single readings can be large or run the other way
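U2OS Ub(G76V)-GFP reporter; O/N plating, 0.5% FBS; cpd 46 uM–2.9 nM, 4 h, 37 °C; GFP+ cell count, 488/515 nm; norm. to basal vs 10 uM MG-132; CRC fit.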
Peg3 imprint – induces erasure of genomic imprints in mouse ES cells. mouse ES Peg3-LacZ reporter, beta-gal luminescence, 40 h. Potency, µM (top dose mostly 60.7 µM), actives largely listed as activators. hit rate 0.02% among 110,000
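Gelatin-coated wells received 300 freshly trypsinized female ES cells with a Peg3LacZ-Neo reporter on the maternal allele, then incubated 40 hours at 37C. BetaGlo was added for 5 minutes at room temperature before a single luminescence read.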
Large screens that a line does not name were inactive; ! = not confirmed by another sample. Most compounds without a hit are left out; they make up all but 1.6% or so of the library. Unless noted, calls follow the shape of the dose curve; as a rule, active = well fitted curve in the direction sought with a large enough effect; inconclusive = small, poorly fitted or top-dose-only effect, or another doubt; inactive = no such curve, though single readings can be large; an effect the other way counts as inactive or inconclusive.

N#Cc1cc2c(nc1SCC(=O)N1CCCCC1)CCCC2	none
CCN1CCc2nc(NC(=O)c3ccc4c(c3)OCCO4)sc2C1	p53ts 39C tox inconclusive, p53ts 32C tox inconclusive
COc1cc(C2c3c(-c4ccccc4O)n[nH]c3C(=O)N2Cc2ccco2)ccc1OCC(C)C (stereo not given)	p53ts 39C tox 20µM, p53ts 32C tox inconclusive (no result: HBB splice mod, Epigenetic mod, UbGFP stabilizer)
COc1ccc(Nc2cc(C)nc3ccccc23)cc1	none (no result: HBB splice mod, p53ts 39C tox, p53ts 32C tox, UbGFP stabilizer, Peg3 imprint)
CCCCCCC1C(C#N)=C(N)OC2=C1C(=O)CCC2 (stereo not given)	p53ts 39C tox 16µM, p53ts 32C tox 13µM (no result: Epigenetic mod)
O=C(NCCCN1CCN(c2ccccc2F)CC1)c1cc2c(s1)-c1ccccc1OC2	p53ts 39C tox 13µM, p53ts 32C tox inconclusive (no result: HBB splice mod, Epigenetic mod, UbGFP stabilizer)
Cc1ccn2cc(C(=O)Nc3ccccc3N3CCOCC3)nc2c1	none
Cc1ccnc(NC(c2ccccc2F)c2ccc3cccnc3c2O)c1 (stereo not given)	p53ts 39C tox inconclusive (no result: HBB splice mod, Epigenetic mod, UbGFP stabilizer)
Cc1nc2cc(NC(=O)N3c4ccccc4CC3C)ccc2n1C (stereo not given)	p53ts 39C tox 5.01µM, p53ts 32C tox 6.31µM
CCC1CCCCN1CCCNC(=O)c1cc2c(Cl)nc3ccc(C)cc3c2s1 (stereo not given)	p53ts 39C tox 12.6µM (no result: HBB splice mod, Epigenetic mod, UbGFP stabilizer)
CC(=O)c1cccc(NC(=O)c2cc(-c3ccc4c(c3)OCCO4)on2)c1	p53ts 39C tox 2.5µM, p53ts 32C tox 1.3µM (no result: HBB splice mod, Epigenetic mod, UbGFP stabilizer)
CCCOc1ccc(CN2C(=O)C(=O)c3cccc(C)c32)cc1	p53ts 39C tox 16µM (no result: HBB splice mod, Epigenetic mod, UbGFP stabilizer)
O=C(CC12CC3CC(CC(C3)C1)C2)NCC(=O)N1CCCC1	none
CNCCC=C1c2ccccc2CCc2ccccc21	p53ts 39C tox 20µM!, p53ts 32C tox 20µM!
COc1ccc(N(Cc2ccccc2)C(=O)c2nc(SC)ncc2Cl)cc1	none (no result: HBB splice mod, Epigenetic mod, UbGFP stabilizer)
COc1ccc(C(CNC(=O)c2cc(=O)[nH]c3ccccc23)N2CCCC2)cc1 (stereo not given)	none
CCS(=O)(=O)c1ncc(Cl)c(C(=O)N(Cc2ccccc2)c2ccc(OC)cc2)n1	p53ts 39C tox 5µM, p53ts 32C tox 20µM (no result: HBB splice mod, Epigenetic mod, UbGFP stabilizer)
O=C(c1cc(-c2ccco2)on1)N1CCCc2ccccc21	none
CS(=O)c1nc(-c2ccc(Br)cc2)cc(-c2ccccc2)c1C#N (stereo not given)	p53ts 39C tox inconclusive, p53ts 32C tox 20µM
CCOC(=O)c1ccc(NC(=O)c2nc(SC(C)C)ncc2Cl)cc1	none (no result: HBB splice mod, Epigenetic mod, UbGFP stabilizer)
CC(C)c1ccc(NC(=O)C2CCCN(S(=O)(=O)c3ccc4[nH]c(=O)ccc4c3)C2)cc1 (stereo not given)	p53ts 39C tox 10µM, p53ts 32C tox inconclusive (no result: HBB splice mod, Epigenetic mod, UbGFP stabilizer)
Cc1cc(NC(=O)CSc2nnc(-c3ccc4c(c3)OCCO4)o2)no1	p53ts 39C tox 0.79µM, p53ts 32C tox 5µM
COc1cccc(Cn2nnc3c(=O)[nH]c(C4CCN(C(=O)c5ccccc5Cl)CC4)nc32)c1	none (no result: HBB splice mod, Epigenetic mod, UbGFP stabilizer)
CCCCC(CC)CNC(=O)c1ccc(Cn2c(=O)[nH]c3cc(OC)c(OC)cc3c2=O)cc1 (stereo not given)	p53ts 39C tox 4µM, p53ts 32C tox inconclusive (no result: HBB splice mod, Epigenetic mod, UbGFP stabilizer)
O=C(CSc1nnc(-c2ccccn2)n1Cc1ccco1)c1ccccc1	none
CC(C)c1ccccc1S(=O)(=O)c1cc(N)c2ncccc2c1[N+](=O)[O-]	p53ts 39C tox 3.2µM (no result: Epigenetic mod, UbGFP stabilizer)
Cc1cc(C2=NNC(=NC3CC3)SC2)c(C)n1Cc1ccco1	p53ts 39C tox 13µM (no result: HBB splice mod, Epigenetic mod, p53ts 32C tox, UbGFP stabilizer, Peg3 imprint)
CCCCCCC1C(C#N)=C(N)OC2=C1C(=O)CC(C)(C)C2 (stereo not given)	none (no result: Epigenetic mod)
CCOC(=O)c1c(-c2ccccc2)oc2ccc(NS(=O)(=O)c3ccc(OC)cc3)cc12	none (no result: HBB splice mod, Epigenetic mod, UbGFP stabilizer)
COc1cccc(O)c1O	p53ts 39C tox 6.3µM, p53ts 32C tox 5µM (no result: HBB splice mod, Epigenetic mod, UbGFP stabilizer)
CCCc1oc2ccc(NS(=O)(=O)c3ccc(OCC)cc3)cc2c1C(=O)OCC	p53ts 39C tox 20µM, p53ts 32C tox inconclusive (no result: HBB splice mod, Epigenetic mod, UbGFP stabilizer)
Cc1cccc2c1N(CCOc1ccc(C(C)(C)C)cc1)C(=O)C2=O	none (no result: HBB splice mod, Epigenetic mod, p53ts 32C tox, UbGFP stabilizer, Peg3 imprint)
Cc1ccccc1-n1c(SCc2ccc(Cl)cc2)nc2[nH]ncc2c1=O	none (no result: HBB splice mod, Epigenetic mod, UbGFP stabilizer)
CCS(=O)(=O)c1ncc(Cl)c(C(=O)Nc2c(C(=O)Nc3cccc(C)c3)oc3ccccc23)n1	p53ts 39C tox 20µM, p53ts 32C tox inconclusive (no result: HBB splice mod, Epigenetic mod, UbGFP stabilizer)
